# Screening results (PubChem BioAssay)
# DUSP3 inh: blocks the human dual specificity phosphatase VHR1; P51452; recombinant VHR phosphatase, colorimetric substrate read-out; inhibition, % at 20 µM; 50,000 compounds, 0.7% hits; AID 1992; in the data active means inhibition above about 60%
# Target sequence (P51452 whole entry, looked up): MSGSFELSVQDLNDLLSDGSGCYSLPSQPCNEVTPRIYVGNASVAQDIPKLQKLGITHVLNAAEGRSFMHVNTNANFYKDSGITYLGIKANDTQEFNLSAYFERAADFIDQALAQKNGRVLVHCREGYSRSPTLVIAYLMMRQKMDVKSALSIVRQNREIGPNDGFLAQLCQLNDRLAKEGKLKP
# An asterisk follows results filed as active. This excerpt belongs to a sample that is enriched for hits.
SMILES,DUSP3 inh
Cc1ccc(O)c(NC(=O)c2cc3nc(-c4ccc(F)cc4)cc(C(F)(F)F)n3n2)c1,16
Cc1cccc(C)c1OCC(=O)N/N=C/c1ccccc1[N+](=O)[O-],-1
Cc1c(CCNC(=O)Nc2ccccc2)c2ccccc2n1Cc1ccccc1,5
Cc1c(Cl)cccc1-c1ccc(C(=O)Nc2cccc(NC(=O)c3cccc(Cl)c3)c2)o1,-7
C=CCSC1=C(C#N)C2(CCCCC2)C(C#N)C(=O)N1 (stereo not given),0
COc1ccc2c(c1)c(/C=C/c1nc3ccccc3c(=O)n1-c1cccc([N+](=O)[O-])c1)c(C)n2C,25
CCc1ccc(N2NC(=O)CC2=O)cc1,44
COc1ccc(Cl)cc1C(=O)NCCC1=CCCCC1,-13
Cc1cc(C)cc(NC2=C(Cl)C(=O)N(c3ccc(Br)cc3)C2=O)c1,-9
COc1cc(C2Nc3ccccc3NC3=C2C(=O)CC(c2ccc(Cl)cc2)C3)cc(Br)c1O (stereo not given),-3
CN(C)c1ccc(/C=N/S(=O)(=O)CCc2ccccc2)cc1,-3
CCOc1ccc(N2C(=O)NC(=O)/C(=C\c3ccc(C)o3)C2=O)cc1,0
CCOc1cc(C2Nc3ccccc3NC3=C2C(=O)CC(c2ccc(OC)cc2)C3)cc(Br)c1O (stereo not given),2
COc1ccc(NC(=O)C2=C(C)NC(=S)NC2c2ccc(C)cc2)cc1 (stereo not given),3
Cc1c(C=O)c2ccccc2n1Cc1ccccc1Cl,-4
O=[N+]([O-])c1ccc(C2Nc3ccc([N+](=O)[O-])cc3C3C=CCC32)cc1 (stereo not given),-18
O=C(Nc1ccccc1C(F)(F)F)c1ccc2ccccc2c1,16
Cc1ccc(C)n1-c1ccc(O)c(C(=O)O)c1,2
O=C(O)C1Nc2ccc([N+](=O)[O-])cc2C2C=CCC12 (stereo not given),96*
COC(=O)CNC(c1ccccc1)c1cc(Br)ccc1NC(=O)CCCNC(=O)OCc1ccccc1 (stereo not given),-1
O=c1c2ccccc2[nH]c(=S)n1Cc1ccccc1,-8
CC(=O)N1c2ccc3ccccc3c2C2C=CCC2C1c1ccc(Br)cc1 (stereo not given),2
O=c1nc(/C=C/c2ccc(N3CCCC3)cc2)cc(C(F)(F)F)[nH]1,108*
CCN1C(=O)C(=Cc2cccn2-c2ccc([N+](=O)[O-])cc2)C(=O)N(CC)C1=S,73*
O=C(Cc1ccc(F)cc1F)Nc1ccc(Br)cc1,-12
SMILES,DUSP3 inh
O=C1C2C3C=CC(C2C(=O)N1C1CCCCC1)C1C(=O)N(C2CCCCC2)C(=O)C31 (stereo not given),106*
O=C(CSCc1ccccc1)Nc1nnc(/C=C/c2ccccc2)s1,-28
CCOc1ccccc1NC(=O)c1c(NC(=O)Cc2ccc(OC)cc2)sc2c1CCC(C)C2 (stereo not given),8
O=C(CCNS(=O)(=O)c1ccccc1[N+](=O)[O-])N(Cc1ccccc1)Cc1ccccc1,-16
Cc1ccc(NCC(=O)N/N=C\C=C\c2ccco2)cc1,4
COc1cc(NC(=O)c2cccc(Cl)c2)cc(OC)c1,-8
CCn1cc(C=C2C(=O)NC(=S)NC2=O)c2ccccc21,76*
COC(=O)Cn1c2ccccc2n2nc(C)nc12,0
O=C(Nc1ccc(Cl)cc1)C1C2C3CCC(C3)C12 (stereo not given),118*
O=C1NC(=S)N(c2cccc(Br)c2)C(=O)/C1=C/c1ccc(Cl)cc1,19
CCOc1ccc(Nc2nc(-c3c(C)nc4cc(C)ccn34)cs2)cc1,88*
O=C1SCCC1NS(=O)(=O)c1cc(Cl)ccc1Cl (stereo not given),-19
Cc1ccc(-c2nc3ccccc3c(=O)n2-c2cccnc2)cc1,13
COc1ccc(/C=C2\SC(=S)N(CCS(=O)(=O)O)C2=O)cc1,67*
C=CCOc1ccc(/C=C2/C(=O)NC(=S)N(CC=C)C2=O)cc1OCC,12
CC(C)c1ccc(N2C(=O)NC(=O)/C(=C/c3ccc(Br)o3)C2=O)cc1,82*
COc1ccc(C2=C/C(=C3\OC(=O)c4ccccc43)C(=O)O2)cc1,42
O=C(Nc1ccccc1)c1cc(S(=O)(=O)NC2CCCCC2)ccc1Br,30
CSc1ccc(C2NC(=O)CCC2[N+](=O)[O-])cc1 (stereo not given),100*
COC(=O)C(=O)c1c[nH]c2ccccc12,-32
Nc1cccc(C(=O)/C=C/c2ccc(Cl)cc2Cl)c1,-35
O=C(CCN1C(=O)S/C(=C/c2ccc(Cl)cc2)C1=O)Nc1ccc(S(=O)(=O)Nc2nccs2)cc1,-10
COc1ccccc1-c1c(C(F)(F)F)oc2c(CN(C)C)c(O)ccc2c1=O,-15
CC1=C(C(=O)OC2CCCC2)C(c2ccccc2C(F)(F)F)C2=C(CCCC2=O)N1 (stereo not given),-14
COc1ccc(/C=C2\C(=O)NC(=S)N(c3ccc(Br)cc3C)C2=O)cc1OC,98
SMILES,DUSP3 inh
CN1C(=O)/C(=C\c2cc(Cl)ccc2OCc2ccccc2Cl)SC1=S,0
COc1ccccc1C/C(N)=N/OC(=O)c1ccccc1Br,-1
COc1ccc(N(CC(=O)Nc2ccc3ccccc3c2)S(=O)(=O)c2ccc(C)cc2)cc1,-23
COc1ccc(Cl)cc1/C=C1/C(=O)NN(c2cccc(Br)c2)C1=O,6
CCOc1ccccc1NC(=O)c1c(NC(=O)c2ccccc2F)sc2c1CCC(C)C2 (stereo not given),-10
O=C1NC(=S)N(c2ccc(Br)cc2)C(=O)/C1=C/C=C/c1ccccc1,24
Cc1ccc(-n2c(C)cc(C=C3C(=O)NC(=S)NC3=O)c2C)cc1C,16
CCCOC(=O)c1c(N)sc2c1CCC2,8
CCN1C(=O)/C(=C/c2ccoc2)C(=O)NC1=S,93*
COC(=O)c1c(-c2ccc(OC)cc2)csc1N,30
O=C1NC(=S)N(c2ccc(Br)cc2)C(=O)/C1=C/c1ccc(-c2ccccc2C(=O)O)o1,18
CCN(Cc1ccccc1)C(=O)c1ccc(SC)cc1OC,16
O=[N+]([O-])c1ccc(C[n+]2cc(-c3ccc(Cl)c(Cl)c3)n3c2CCC3)cc1,22
COc1ccc(S(=O)(=O)N/N=C/c2ccc3c(c2)OCO3)cc1,-5
Cc1ccc(OCC(=O)N2CCN(c3ccc([N+](=O)[O-])cc3)CC2)cc1,0
C=CCN1C(=O)/C(=C\c2ccc(-c3ccccc3[N+](=O)[O-])o2)C(=O)NC1=S,88*
CCOC(=O)N1CCN(C(=S)Nc2ccc3nccnc3c2)CC1,10
O=C1C=C(NCc2ccc(F)cc2)CC(c2ccccc2)C1 (stereo not given),-1
Cc1ccc(C=C2C(=O)NC(=S)N(c3ccccc3Cl)C2=O)o1,-5
O=C(/C=C/c1ccco1)/C=C/c1ccc(-c2ccc(Cl)c(Cl)c2)o1,89*
Cc1cccc(N2C(=O)NC(=O)/C(=C/c3ccc(Br)o3)C2=O)c1,30
Cc1cc(C)nc(NS(=O)(=O)c2ccc(Nc3nc(-c4sc(N)nc4C)cs3)cc2)n1,67*
Cc1cc(C)c(NC(=O)C2C3CCC4C(CCC32)C4(Cl)Cl)c(C)c1 (stereo not given),103*
CC1(C)CC(=O)C2=C(C1)Nc1ccccc1N(C(=O)Cc1ccccc1)C2c1ccc(Cl)cc1 (stereo not given),-15
Cc1cccc(C)c1-n1c(C)cc(/C=N/NC(=O)c2ccncc2)c1C,14
COc1ccc(C(=O)c2ccc(OC)c(N)c2)cc1N,5
